“And” between values parts separate entries of the source, which are not always exact repeats. Identical values can stand only once. Compounds without any hit were thinned out: in the full panel of roughly 83,000, 20% have a hit.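 96-well plates, one dose, 48 hours. Percent growth reported; active if below 10.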 The source made the active and inactive calls.

The test relates to KM12 colon. The test is described as follows: NCI-60 one-dose screen, 48 h (100 = growth as untreated, 0 = no growth, -100 = all killed). To be noted: 10 µM unless noted.
With `c1ccc(-c2cn3c(-c4c[nH]c5ccccc45)csc3n2)cc1`, the growth is 44.7% (inactive).
As for `O=C(/C=C/c1ccccc1Cl)Nc1ncc(Cc2cc(Cl)ccc2Cl)s1`, the growth is 22.1% (inactive).
`O=C(CCCCCCNC(=O)c1csc(Br)n1)NO`: the growth was 56.8% (inactive).
With `CCOC(=O)c1cnc2c(-c3ccc(Cl)c(Cl)c3)cnn2c1`, the growth was 57.5% (inactive).
As for `Cc1csc(/N=C(N)/N=C(\N)c2cccc(Br)c2)n1`, the growth was 73.2% (inactive).
With `CN1CCN(c2ccc(Nc3nc(NCCNC(=O)c4ccccc4)c4sccc4n3)cc2)CC1`, the growth is 59.6% (inactive).
For `C#Cc1cc(OC)c(C(=O)Nc2ccc(F)cc2C(=O)Nc2cccc(S(=O)(=O)C(F)(F)F)c2)cn1`, the growth was 4.44% (active).
With `CCCN1C=C/C(=C\C(=O)n2ccc3ccccc32)c2ccccc21`, the growth is 84.8% (inactive).
On to `CNC(=O)c1cc(-n2ccc3cc(NC(=O)Nc4ccc(N5CCN(C)CC5)c(C(F)(F)F)c4)ccc32)ccn1`, for which the growth was 30.5% (inactive).
Turning to `Fc1cc(F)cc(NNC(=S)c2ccccc2)c1`, the growth is 49.1% (inactive).
Consider `CCCCCCCCCCCC(=O)NC(C)(C)C(=O)N1CCCC1C(=O)NC(C)(C)C(=O)NC(C)(C)C(=O)N1CCCC1C(=O)NC(C)(C)C(=O)NC(C)(C)C(=O)N1CCCC1C(=O)NC(C)C(=O)NCCC(=O)NC(C)C(=O)NC(C)(C)C(=O)NC(C)(C)C(=O)NC(C)(C)C(=O)NCCC(=O)NC(C)(C)C(=O)NC(C)(C)C(=O)NC(C)(C)C(=O)NC(C)C(=O)NCCC(=O)O` (stereo not given), for which the growth is -98.5% (active).
Regarding `CC[C@]12C=CCN3CC[C@@]4(c5ccc(OC)cc5N(C)[C@H]4[C@@](O)(C(=O)OC)[C@@H]1OC(=O)CCN1CCc4ccccc4C1)[C@@H]32`, the growth is 103% (inactive).
The figure for `O=C(CCCCCCNC(=O)C(O)(O)C(F)(F)F)Nc1ccc(-c2ccccc2)cc1` is 8.38% (active); for `Brc1cccc(-c2cc(-c3cnc4c(c3)OCCO4)n[nH]2)c1` it is 41.6% (inactive).
Regarding `CS(=O)(=O)c1ccc(/C(=N/N=C(N)N)c2ccc(Cl)cc2)cc1`, the growth is 72% (inactive).
With `CCN1CCN(c2ccc(NC(=O)Nc3ccc4c(ccn4-c4ccnc(C(=O)NC)c4)c3)cc2C(F)(F)F)CC1`, the growth is 36.4% (inactive).
With `Cc1ccc2c(n1)C(=O)C(Cl)=C(Nc1ccc(C#N)cc1)C2=O`, the growth is 102% (inactive).
With `NS(=O)(=O)c1ccc(Nc2nc(Nc3ccccc3)nc(N3N=C(c4ccc(Cl)cc4)CC3c3ccc(Cl)cc3)n2)cc1` (stereo not given), the growth was 5.08% (active).
Take `COC(=O)c1cccc(NC2=C(Cl)C(=O)c3nc(C)ccc3C2=O)c1`: the growth is 106% (inactive).
The result for `C#CCN(C)CCCOc1ccc(NCc2ccc(/C=C/C(=O)NO)cc2)cc1Cl` reads 5.72% (active); that for `Cc1nc(N)sc1-c1csc(Nc2ccc(C(F)(F)F)cc2)n1`, 10.4% (inactive); that for `COc1ccc(-c2nc(C#N)c(N3CCC(S(=O)(=O)N4CCOCC4)CC3)o2)cc1`, 97.1% (inactive).
For the molecule `O=C(CCCCCCN1CC(=O)N2[C@@H](c3ccc(Cl)s3)c3[nH]c4ccccc4c3C[C@H]2C1=O)NO`, the growth was 71.9% (inactive).
As for `C#C[C@]1(O)CC[C@H]2[C@@H]3CC=C4c5sc(N(C)c6ccccc6)nc5CC[C@]4(C)[C@H]3CC[C@@]21C`, the growth was 54.6% (inactive).
For the molecule `COc1ccc(/C=N/NC(=O)c2c(N)nn(C)c2Nc2ccccc2)cc1Oc1ccccc1`, the growth was 92.7% (inactive).
For the molecule `CCOC(=O)c1cccc(NC2=C(Cl)C(=O)C(C)=C(C)C2=O)c1`, the growth was 89.6% (inactive).
For the molecule `Cc1ccc(NC(=O)Nc2nc3ccc([N+](=O)[O-])cc3s2)cc1`, the growth was -3.91% (active).
Consider `Oc1[nH]c2ccc(Cl)cc2c1N=Nc1nc(N=Nc2c(O)[nH]c3ccc(Cl)cc23)nc(N2CCOCC2)n1`, for which the growth was 81.2% (inactive).
`C[C@H](Nc1ncnc2ccc(-c3cnc(Cl)c(NS(C)(=O)=O)c3)cc12)c1ccccc1`: the growth is -79% (active).
Take `Brc1ccc(-c2cc(-c3ccc4c(c3)OCCO4)n[nH]2)s1`: the growth is 28.2% (inactive).
As for `C/C=C/CC(C)C(O)[C@H](NC(=O)[C@@H]1CCCN1C(=O)[C@](C)(CC)NC(=O)CCCCCCCCC)C(=O)N[C@@](C)(CC)C(=O)N[C@@H](CCC(N)=O)C(=O)N[C@H](CCC(N)=O)C(=O)NC(C)(C)C(=O)NC(C)(C)C(=O)N[C@@H](CCC(N)=O)C(=O)N[C@H](CC(C)C)C(=O)N[C@H](CO)CC(C)C` (stereo not given in full), the growth was 21.6% (inactive) and -65% (active).
Regarding `CC(=C(c1ccc(OCCCN(C)C)cc1)c1ccc(OCCCN(C)C)cc1)c1ccc(Cl)cc1`, the growth was 84.2% (inactive).
Regarding `CCc1cc2c(cc1Cl)nc1c(=O)[nH]c(=O)nc-1n2CCOCC(C)(C)C`, the growth was 76.5% (inactive).
Turning to `COc1ccc(/C=N/N=C(/c2ccccc2)c2ccc3nc(-c4ccc(Cl)cc4)[nH]c3c2)cc1`, the growth is 75.8% (inactive).
For the molecule `Cc1[nH]c(C(=O)Nc2ccc(S(=O)(=O)N3CCCCC3)cc2OCCOCCOCCOCCOCCOCCOCCOCCOCCOc2cc(S(=O)(=O)N3CCCCC3)ccc2NC(=O)c2[nH]c(C)c3c2CCCCC3=O)c2c1C(=O)CCCC2`, the growth was 29.1% (inactive).
The figure for `Cc1csc(/N=C(N)/N=C(\N)c2cccc(C#N)c2)n1` is 46.4% (inactive).
As for `CC1(C)CC[C@]23CC[C@]4(C)[C@H](CC[C@@H]5[C@@]6(C)CC[C@H](NCO)C(C)(C)[C@@H]6CC[C@]54C)[C@H]2[C@H]1OC3`, the growth was -0.242% (active).
The figure for `NC1CC2(CCN(c3cnc(C(=O)Nc4cc(F)cc5cccnc45)cn3)CC2)C1` is 81.7% (inactive); for `COc1ccc(-c2cc(-c3ccc(N4CCOCC4)cc3)n3c(n2)nc2ccccc23)cc1OC` it is 99% (inactive).
With `CN1CCC[C@]2(C)[C@H]3CC[C@@H]4[C@@H]5[C@H]6OC[C@@]5(CCC6(C)C)CC[C@@]4(C)[C@]3(C)CC[C@H]2C1(C)C`, the growth was 79.1% (inactive).

The values above are taken from PubChem BioAssay (NCI).
